Test results reported in PubChem BioAssay AID651803 (National Center for Advancing Translational Sciences (NCATS), 2012).
Out of some 1,200 compounds screened, fewer than 10 were called active. Calls come from the whole dose curve; as a rule, active = well fitted curve in the direction sought with a large enough effect; inconclusive = small, poorly fitted or top-dose-only effect, or another doubt; inactive = no such curve, though single readings can be large or run the other way. The list is a sample of the results.

target: Transcriptional regulator ERG (Homo sapiens) (UniProt P11308); assay: qHTS for Small Molecule Inhibitors of the ERG Ets/DNA interaction: TR assay against cherry picks; settings: ERG Ets domain-DNA fluorescence polarization, Texas red probe; series mostly up to 154 µM
From the text: The Ets family of proteins is a family of ~30 conserved transcription factors defined by the presence of an ~85 amino acid domain referred to as the Ets domain, which mediates sequence-specific DNA binding to a core DNA element GGAA/T.The Ets family member ERG has been linked to several neoplasms. […] More extensive studies of the effects of over-expression of ERG in prostate cells have recently been carried out and have shown that over-expression of ERG results in increased invasion. […] We will carry out a high throughout screen to identify inhibitors of the interaction between ERG and DNA using a fluorescence polarization (FP) assay with a His-tagged ERG Ets domain and fluorescently-labeled DNA probes to develop small molecule inhibitors of this interaction as probes to test this hypothesis and lay the groundwork for the development of targeted therapies against ERG. This is the confirmation against the cherry picks in theprimary screening assay. NIH Molecular Libraries Probe Production Network [MLPCN] NIH Chemical Genomics Center [NCGC] Grant: NS066464 PI Name: John Bushweller, University of Virgina
1.5 ul of protein solution (1 uM ERG domain in 300mM KCl, 50mM Tris-HCl, 1mM EDTA, 1mM DTT, pH 7.5); 20 nl Control plate and compound library plate; 1.5 ul mixture of 5 nM Fluorescein-DNA and 100nM Texas-615-DNA solution in same buffer as above solution; measure fluorescence polarization sequentially for fluorescein (Excitation = 480 nm, Emission = 535s, 535p nm) and Texas red (Excitation = 555 nm, Emission = 632s, 632p nm).

Chain of Transcriptional regulator ERG (Homo sapiens) (P11308 whole entry, looked up, the tested form may be a part): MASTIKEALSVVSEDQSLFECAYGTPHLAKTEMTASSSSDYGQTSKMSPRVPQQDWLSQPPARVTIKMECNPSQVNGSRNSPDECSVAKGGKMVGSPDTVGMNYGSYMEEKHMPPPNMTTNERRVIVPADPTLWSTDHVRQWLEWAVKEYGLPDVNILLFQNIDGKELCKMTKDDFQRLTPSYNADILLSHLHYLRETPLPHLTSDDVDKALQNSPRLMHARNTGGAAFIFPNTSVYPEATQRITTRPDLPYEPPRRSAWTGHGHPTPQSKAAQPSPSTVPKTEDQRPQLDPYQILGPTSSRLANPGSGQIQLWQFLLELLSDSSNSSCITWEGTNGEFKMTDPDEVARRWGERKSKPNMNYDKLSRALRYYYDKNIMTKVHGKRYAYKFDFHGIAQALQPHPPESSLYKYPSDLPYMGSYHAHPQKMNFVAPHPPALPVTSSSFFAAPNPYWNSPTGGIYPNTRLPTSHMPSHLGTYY

outcome, inactive:
CCOc1ccc(NC(=O)Cc2c(C(=O)O)n(C)c3ccccc23)cc1
CN(CC(=O)NC(=O)NC1CCCCC1)CC(=O)Nc1ccc(Cl)cc1
NC(=O)Nc1ccc(C(=O)OCC(=O)NC2CCCc3ccccc32)cc1 (stereo not given)
Cc1ccccc1S(=O)(=O)N(CC(O)CN1C(=O)NC(C)(C)C1=O)c1ccccc1 (stereo not given)
Cn1cc2c(=O)n(/N=C/c3ccccc3)cnc2n1
O=C(O)CN1C(=O)C(=O)N(Cc2ccc(C(F)(F)F)cc2)C1=O
Cn1cccc1C(=O)OCC(=O)Nc1ccc2[nH]c(=O)[nH]c2c1
CCC(C)NCCOc1ccc(C)cc1[N+](=O)[O-] (stereo not given)
CC(C)n1c(SCc2ccccc2F)nc2c1c(=O)n(C)c(=O)n2C
CCc1ccc2c(c1)c(=O)c(C(=O)c1ccc(C)cc1)cn2CC(=O)Nc1ccccc1C
COc1ccc(C(=O)N2CCc3ccc(NC(=O)c4ccccn4)cc3C2)cc1F
CCN(CC(=O)Nc1ccc(N2CCOCC2)cc1)CC(=O)NC(C)(C)C
Cc1ccc(C)c(N(CC(=O)NCc2ccco2)C(=O)CNS(=O)(=O)c2ccc(F)cc2)c1
O=C(OCC(=O)N1CCN(c2ccccc2)CC1)c1cccc([N+](=O)[O-])c1
O=C(Nc1ccc(NS(=O)(=O)c2ccc([N+](=O)[O-])cc2)cc1)c1ccco1
Oc1ccccc1CN1CCCC(N2CCN(c3cccc(C(F)(F)F)c3)CC2)C1 (stereo not given)
O=C(NNC(=O)c1sccc1-n1cccc1)Nc1ccccc1
CCOC(=O)c1c(NC(=O)C(C)Sc2cn(CCNC(=O)c3ccc(OC)c(OC)c3)c3ccccc23)sc2c1CCC2 (stereo not given)
CC(=O)NCc1ccc(S(=O)(=O)N2CCN(c3ccccn3)CC2)cc1
CN(C(=O)COC(=O)c1cc(S(=O)(=O)N2CCOCC2)ccc1F)C1CCS(=O)(=O)C1 (stereo not given)
Cn1c(SCc2nnc(-c3ccccc3)o2)nc2ccccc21
COc1cccc(OC)c1C(=O)Nn1c(-c2cccs2)nc2ccccc2c1=O
Cc1cc(C)c2nc(NC(=O)[C@@H](NC(=O)c3cccc(S(=O)(=O)N4CCOCC4)c3)C(C)C)sc2c1
S=C(NCCc1ccccc1)Nc1ccc(Cl)cc1Cl
CN(C)Cc1cc2ccccc2c2c1COC2
O=C(NCC1CCN(S(=O)(=O)c2ccccc2)CC1)Nc1ccc(F)cc1
O=C1/C(=C/c2cccs2)Sc2ccccc21
Cc1ccc(N(CC(=O)NC2CCCC2)C(=O)CNC(=O)c2cccs2)c(C)c1
COc1ccc(N(C(=O)c2snc(C(N)=O)c2N)C(C(=O)NCC2CCCO2)c2ccc3ncccc3c2)cc1OC (stereo not given)
Cc1ccc(-c2[nH]c(-c3ccc(C(=O)O)cc3)nc2-c2ccccc2)cc1
Cc1ccccc1OCc1nc(-c2ccc(NC(=O)c3ccc4c(c3)OCO4)cc2)no1
CCOCCCNCC(=O)Nc1ccc(S(=O)(=O)NC(C)CC)cc1 (stereo not given)
CC1CCN(C(=O)COC(=O)c2ccc(=O)n(Cc3ccccc3)n2)CC1
C=CCN1C(=O)c2ccc(C(=O)Nc3ccccn3)cc2C1=O
Cc1cccc(NC(=O)c2cc3ccccc3nc2C)c1
CC(=O)Nc1ccc(S(=O)(=O)N[C@@H](C)C(=O)N2CCN(C/C=C/c3ccccc3)CC2)cc1
COc1ccc(CN2CCC(C(=O)N3CCCC(C)C3)CC2)cc1OC (stereo not given)
Cc1ccc(NS(=O)(=O)c2cc(Br)cnc2N)c(Cl)c1
CCOc1cc(S(=O)(=O)n2ccc(C)n2)ccc1Br
COc1ccc(NC(=O)C2CC(=O)n3c(nc4ccccc43)N2)cc1 (stereo not given)
COc1ccc(OC)c(NC(=O)c2cccc(NC(=O)c3ccccc3)c2)c1
COc1ccc(CNCCC2(C(C)C)CCOC(C)(C)C2)cc1 (stereo not given)
O=C(NCCCN1CCOCC1)c1ccc(CSc2ccc(Cl)cc2)cc1
O=C(CN1C(=O)CS/C1=C\c1nc(-c2ccc(Cl)cc2)cs1)Nc1cccnc1Cl
NCCNc1ccc2nnnn2n1
CCN(CC)S(=O)(=O)c1cccc(-c2nc3n(n2)Cc2ccccc2-3)c1
O=C(COc1ccc(-c2ccccc2)cc1)N1CCN(C(=O)c2cccs2)CC1
Cc1cc(/C=C(\C#N)C(=O)Nc2ccccc2)c(C)n1-c1ccc(C(=O)O)cc1
Cc1ccc(C=Nc2cccnc2N)cc1
CC(C)C1NC(=S)N(Cc2ccccc2)C1=O (stereo not given)
Cc1nc2ccccc2c(=O)n1NC(=O)c1cccnc1Cl
COc1ccc(CCn2c(C)cc(C(=O)COC(=O)c3cnc(C)cn3)c2C)cc1
CCC(CC)COC(=O)C(C#N)c1nc2ccccc2nc1N1CCN(CC)CC1 (stereo not given)
CCc1ccccc1N(CC(=O)NCc1ccco1)C(=O)CCC(=O)Nc1ccccn1
COc1ccc(NC(=O)CSCC(=O)N(C)Cc2cccc(OC)c2OC)cc1
CN(C)c1ccc2c3c(ccc(N(C)C)c13)C(=O)OC2
COc1ccc(NC(=S)NCc2ccc3c(c2)cc(C)n3C)cc1
Cc1cc2cc(CNC(=O)c3ccc(S(=O)(=O)N4CCCCC4)cc3)ccc2n1C
COc1cc(OC)c(N(C)S(=O)(=O)c2cccc(C(=O)NC(C)C3CC4CCC3C4)c2)cc1Cl (stereo not given)
Nc1nc(Cl)c2ncn(C3OC(CO)C(O)C3O)c2n1 (stereo not given)
CC(C)(C)c1ccc(OCC(=O)Nc2cccc(S(=O)(=O)NC3=NCCCCC3)c2)cc1
CCc1nc2ccccc2c(C(=O)NCc2ccccc2)c1C
COC(=O)c1cc(NC(=O)c2c(Cl)cnn2C)cc(C(=O)OC)c1
O=C(CC(c1ccccc1)c1cc(Cl)ccc1O)NCCCN1CCOCC1 (stereo not given)
Cc1cccc(N2C(=O)CC(Cn3nc(C)cc3C)C2=O)c1 (stereo not given)
CC1=CC(=O)C(C(C)C)=C/C1=C(\c1cc(C(C)C)c(OP(=O)(O)O)cc1C)c1ccccc1C(=O)O
Nc1c(C(=O)O)cnn1-c1ccccc1
OC(Cn1cnnc1)c1ccccc1 (stereo not given)
COc1ccccc1NS(=O)(=O)c1cc(C(=O)N2CCCC2)ccc1C
COc1ccc(-c2nc3n(n2)C(c2ccccc2OC)C(C(=O)Nc2cccnc2)=C(C)N3)cc1 (stereo not given)
COc1ccc2c(CCNC(=O)/C=C/c3ccc(OC)c(OC)c3)c[nH]c2c1
O=C(/C=C/c1ccc([N+](=O)[O-])cc1)NCc1ccco1
CC1(C)C2CCC1(CS(=O)(=O)N1CCC(C(N)=O)CC1)C(=O)C2 (stereo not given)
CC(C)CNC(=O)CCc1nc(-c2ccccc2)no1
COc1ccc(N/C=C(\C(C)=O)c2ccc(OC)c(OC)c2)cc1OC
O=C(CNC(=S)N(CCCN1CCOCC1)Cc1cccs1)NC1CCCCC1
O=C(COc1ccc(F)cc1)Nc1nnc(-c2ccncc2)s1
COc1ccc(CCCC(=O)Nc2cc(C)ccc2OC)cc1
CCOC(=O)C1CCCN(C(=O)c2nn(-c3ccc(C)cc3)c(=O)n(C)c2=O)C1 (stereo not given)
O=[N+]([O-])c1ccc(S(=O)(=O)N/N=C/c2ccsc2)cc1
O=C(Nc1ccc(N2CCOCC2)cc1)c1ccc2nc(-c3ccco3)c(-c3ccco3)nc2c1
CCn1c(=O)cc(OCC(=O)Nc2ccccc2C#N)c2ccccc21
CCOC(=O)C(=O)c1c(-c2ccccc2)nc2ccccn12
O=C(NCC(=O)N(c1ccccc1)C(C(=O)NC1CCCCC1)c1cccnc1)c1ccco1 (stereo not given)
C[C@H](CO)N1C[C@H](C)[C@@H](CN(C)CC2CC2)Oc2c(NC(=O)C3CC3)cccc2C1=O
CCOc1ccccc1C1CC(c2ccc(Br)cc2)Nc2nc(N)nn21 (stereo not given)
COc1ccc(/C=C/C(=O)Nc2c(C(=O)O)[nH]c3ccccc23)cc1OC
COc1ccc(-c2noc(Cn3c(=O)c4ccccc4n(CC(=O)Nc4cccc(C(F)(F)F)c4)c3=O)n2)cc1
COCCNC(=O)CSc1nc2ccccc2c(=O)n1-c1cccc(OC)c1
CCCCSc1cc(=O)n(-c2ccccc2)nc1C(=O)OCC
COc1c2c(c(CCC(=O)O)c3c1C=CC(C)(C)O3)OC(C)(C)C=C2
CC1Cc2ccccc2N1CC(=O)Nc1ccc2c(c1)OCO2 (stereo not given)
CCC(C)NCCCOc1ccc(C)cc1OC (stereo not given)
CCc1ccc(S(=O)(=O)NC2CC(C)(C)NC(C)(C)C2)cc1
Cc1cc2nc(-c3ccc[nH]c3=O)n(Cc3ccccc3F)c2cc1C
COc1ccc(OCCN2CCN(C(=O)c3ccc(OC(F)F)c(OC)c3)CC2)cc1
COc1ccc(C(=O)N(C)Cc2ccc(C)o2)cc1OC1CCN(C(C)C)CC1
COC(=O)C(CSCc1ccccc1)NC(=O)CSc1nc(N)cc(=O)[nH]1 (stereo not given)
COc1ccc2cc(CO)c(Cl)nc2c1
Cc1cccc(-c2cnn(-c3cccc([N+](=O)[O-])c3)c2N)c1
CC(=O)Nc1ccc(SCC(=O)N(C)C2CCS(=O)(=O)C2)cc1 (stereo not given)
CC(C)=CCOc1ccc2ccc(=O)oc2c1
CCOC(=O)COc1ccc(/C=C2/C(=O)NN(c3ccc(F)cc3)C2=O)cc1OC
Cc1ccc(-c2nnn(CC(=O)N(c3ccccc3)C(C(=O)NCC3CCCO3)c3ccc(F)cc3)n2)o1 (stereo not given)
Cc1ccc(CNC(=O)COc2ccc(S(=O)(=O)N3CCCC3)cc2)cc1
